# Measurements: PubChem BioAssay (EPA / NIEHS)
# Inconclusive results are not listed. Calls of active or inactive are those of the source. The calls were made as follows, unless noted: active = hit-call score of the fitted dose curve at least 0.9, where 1 is the maximum; inconclusive = response in the unintended direction; inactive = score below 0.9.
# Key:
# [1] = ATG_TAL_CIS: Attagene CIS-FACTORIAL HepG2 Assay for human TAL Basal Promoter (AID 2282966; active = hit-call score of the fitted dose curve at least 0.9, where 1 is the maximum; inactive = score below 0.9;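 also: background control endpoint measuring basal TAL promoter reporter mRNA not a specific factor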); details: HepG2 Attagene cis-factorial TAL promoter reporter; actives raise or lower the signal
# Procedure, shortened: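 Human hepatoma HepG2 cells, transfected with promoter-regulated reporter units, were treated 24 h. Reporter transcript levels, measured through RT-PCR and capillary electrophoresis, were fitted for gain or loss relative to DMSO.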
# [2] = ATG_TGFb_CIS: Attagene CIS-FACTORIAL HepG2 Assay for human Transforming Growth Factor (TGF) (AID 2282967; active = hit-call score of the fitted dose curve at least 0.9, where 1 is the maximum; inactive = score below 0.9); details: HepG2 Attagene CIS TGFb reporter, mRNA transcription; actives raise or lower the signal
# Procedure, shortened: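 Cells were dosed for 24 hours, after which total RNA was reverse-transcribed and reporter sequences amplified, labeled and sized by capillary electrophoresis. Activity was fitted in both directions against DMSO.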
# [3] = target: X-box-binding protein 1 (Homo sapiens) (UniProt P17861); test: ATG_Xbp1_CIS: Attagene CIS-FACTORIAL HepG2 Assay for human X-box Binding Protein 1 (XBP1) (AID 2282972; active = hit-call score of the fitted dose curve at least 0.9, where 1 is the maximum; inactive = score below 0.9); details: HepG2 XBP1 cis-element reporter, Attagene multiplex; actives raise or lower the signal
# Chain of X-box-binding protein 1 (Homo sapiens) (P17861 whole entry, looked up): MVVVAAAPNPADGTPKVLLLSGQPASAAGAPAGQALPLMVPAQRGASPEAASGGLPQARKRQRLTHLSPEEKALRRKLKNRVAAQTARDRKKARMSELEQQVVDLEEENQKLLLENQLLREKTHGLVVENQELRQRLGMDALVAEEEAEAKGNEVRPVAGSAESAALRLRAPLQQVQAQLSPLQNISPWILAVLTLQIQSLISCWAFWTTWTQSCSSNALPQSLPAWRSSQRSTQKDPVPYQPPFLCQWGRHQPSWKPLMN
# Procedure, shortened: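 Human hepatoma HepG2, cis-element reporter system, 24 h treatment; mRNA quantified by RT-PCR/CE fluorescence; fit relative to DMSO.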
# [4] = ATG_M_19_TRANS: Attagene TRANS-FACTORIAL HepG2 Assay for M19 Transcription Factor (Internal Marker) (AID 2282974); details: HepG2 Attagene TRANS-FACTORIAL M19 internal marker reporter
# Procedure, shortened: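 24 h chemical exposure of transiently transfected HepG2 (MRTU library). RNA → oligo(dT) RT → PCR → 6-FAM labelling → HpaI cut → CE fluorescence. Positive-direction fit vs DMSO baseline; background internal-marker readout.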
# [5] = target: Hepatocyte nuclear factor 4-alpha (Homo sapiens) (UniProt P41235); test: ATG_HNF4a_TRANS: Attagene TRANS-FACTORIAL HepG2 Assay for human Hepatocyte Nuclear Factor 4 alpha (HNF4a) (AID 2282982); details: HepG2 HNF4a transactivation reporter, mRNA readout
# Chain of Hepatocyte nuclear factor 4-alpha (Homo sapiens) (P41235 whole entry, looked up): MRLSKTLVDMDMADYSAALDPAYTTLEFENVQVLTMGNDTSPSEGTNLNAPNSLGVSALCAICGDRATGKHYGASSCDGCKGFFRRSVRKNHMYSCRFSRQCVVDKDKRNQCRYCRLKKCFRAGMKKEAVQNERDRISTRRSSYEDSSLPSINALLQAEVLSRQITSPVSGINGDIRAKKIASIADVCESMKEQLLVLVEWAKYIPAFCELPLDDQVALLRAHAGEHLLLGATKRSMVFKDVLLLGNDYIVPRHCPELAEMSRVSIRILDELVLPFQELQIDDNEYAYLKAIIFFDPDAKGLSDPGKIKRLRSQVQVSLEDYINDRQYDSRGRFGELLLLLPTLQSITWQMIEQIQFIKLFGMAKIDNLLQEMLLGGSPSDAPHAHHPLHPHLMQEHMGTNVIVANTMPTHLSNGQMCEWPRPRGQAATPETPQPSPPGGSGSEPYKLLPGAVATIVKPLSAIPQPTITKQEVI
# Procedure, shortened: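 Transient MRTU transfection of HepG2, 24 h dosing. Readout: reporter mRNA via RT-PCR + capillary electrophoresis, fluorescence; activity fit upward relative to DMSO control.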
# [6] = ATG_M_32_TRANS: Attagene TRANS-FACTORIAL HepG2 Assay for M32 Transcription Factor (Internal Marker) (AID 2282984); details: HepG2 Attagene TRANS M32 internal marker reporter
# Procedure, shortened: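 Read-out: fluorescent reporter cDNA fragments resolved by capillary electrophoresis after RT-PCR of total RNA. Transfected HepG2 cells were exposed to chemical for 24 h. Activity scored in the positive direction relative to DMSO.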
# [7] = target: Transcriptional activator Myb (Homo sapiens) (UniProt P10242); test: ATG_Myb_CIS: Attagene CIS-FACTORIAL HepG2 Assay for human Myeloblastosis (Myb) Proto-Oncogene Transcription Factor (AID 2282986; active = hit-call score of the fitted dose curve at least 0.9, where 1 is the maximum; inactive = score below 0.9); details: HepG2 Attagene CIS-FACTORIAL Myb reporter transcription; actives raise or lower the signal
# Chain of Transcriptional activator Myb (Homo sapiens) (P10242 whole entry, looked up): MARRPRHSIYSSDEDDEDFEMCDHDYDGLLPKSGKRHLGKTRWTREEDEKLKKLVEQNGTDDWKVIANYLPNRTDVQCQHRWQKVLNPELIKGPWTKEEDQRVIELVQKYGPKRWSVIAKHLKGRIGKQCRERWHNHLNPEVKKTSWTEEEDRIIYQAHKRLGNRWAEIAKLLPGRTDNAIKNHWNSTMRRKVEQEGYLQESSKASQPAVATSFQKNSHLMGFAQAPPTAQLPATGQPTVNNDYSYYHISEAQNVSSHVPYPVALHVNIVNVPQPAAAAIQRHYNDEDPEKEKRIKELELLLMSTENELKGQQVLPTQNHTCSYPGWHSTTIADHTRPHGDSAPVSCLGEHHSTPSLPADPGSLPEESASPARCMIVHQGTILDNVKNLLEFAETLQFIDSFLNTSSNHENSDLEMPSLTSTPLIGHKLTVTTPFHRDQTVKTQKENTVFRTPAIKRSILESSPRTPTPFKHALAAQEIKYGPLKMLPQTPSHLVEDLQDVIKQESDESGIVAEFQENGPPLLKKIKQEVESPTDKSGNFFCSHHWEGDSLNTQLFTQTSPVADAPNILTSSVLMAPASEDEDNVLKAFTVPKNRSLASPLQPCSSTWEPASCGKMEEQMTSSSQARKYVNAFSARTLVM
# Procedure, shortened: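 HepG2, transient MRTU transfection (cis-element promoters, endogenous TF activity), 24 h compound exposure. Readout: reporter mRNA via RT-PCR, 6-FAM labeling, HpaI digest, capillary electrophoresis. Gain/loss fit vs DMSO.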
# [8] = target: Nuclear respiratory factor 1 (Homo sapiens) (UniProt Q16656); test: ATG_NRF1_CIS: Attagene CIS-FACTORIAL HepG2 Assay for human Nuclear Respiratory Factor 1 (NRF1) Orphan Gene (AID 2282987; active = hit-call score of the fitted dose curve at least 0.9, where 1 is the maximum; inactive = score below 0.9); details: HepG2 NRF1 cis-element reporter, Attagene multiplex; actives raise or lower the signal
# Procedure, shortened: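 Endogenous NRF1-driven reporter transcription measured in transiently transfected human HepG2 liver cells. Readout: reporter mRNA by RT-PCR and capillary electrophoresis with fluorescence detection, 24 h post-dosing. Gain or loss of signal fitted relative to DMSO baseline.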
# [9] = target: Estrogen receptor (Homo sapiens) (UniProt P03372); test: ATG_ERa_TRANS: Attagene TRANS-FACTORIAL HepG2 Assay for human Estrogen Receptor alpha (ERa) (AID 2282970); details: HepG2 Attagene TRANS ERa GAL4 reporter, mRNA
# Chain of Estrogen receptor (Homo sapiens) (P03372 whole entry, looked up, the tested form may be a part): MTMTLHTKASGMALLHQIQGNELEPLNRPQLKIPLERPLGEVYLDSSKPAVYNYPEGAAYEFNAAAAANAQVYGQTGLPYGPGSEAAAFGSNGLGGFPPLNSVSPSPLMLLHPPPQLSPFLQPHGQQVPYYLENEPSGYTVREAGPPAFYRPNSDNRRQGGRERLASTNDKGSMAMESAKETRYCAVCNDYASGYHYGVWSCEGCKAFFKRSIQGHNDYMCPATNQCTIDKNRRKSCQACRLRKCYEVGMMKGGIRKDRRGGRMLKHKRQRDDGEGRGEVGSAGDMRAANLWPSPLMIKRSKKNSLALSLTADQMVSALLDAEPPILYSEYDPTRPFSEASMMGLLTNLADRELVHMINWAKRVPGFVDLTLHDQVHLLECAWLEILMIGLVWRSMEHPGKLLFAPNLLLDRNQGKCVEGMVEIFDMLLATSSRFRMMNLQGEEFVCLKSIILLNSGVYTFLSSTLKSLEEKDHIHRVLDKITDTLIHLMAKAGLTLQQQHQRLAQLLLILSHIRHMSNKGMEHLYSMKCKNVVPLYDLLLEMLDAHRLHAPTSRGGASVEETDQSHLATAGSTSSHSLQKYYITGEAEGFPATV
# Procedure, shortened: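 Signal derives from fluorescence of labelled reporter PCR fragments separated by capillary electrophoresis. HepG2 cells transiently carrying multiple GAL4-UAS reporter units were treated 24 hours, and induction above DMSO baseline was fitted as activity.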
# [10] = ATG_M_06_TRANS: Attagene TRANS-FACTORIAL HepG2 Assay for M06 Transcription Factor (Internal Marker) (AID 2282983); details: HepG2 Attagene TRANS M06 internal marker reporter
# Procedure, shortened: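 Multi-reporter-transfected HepG2, 24 h treatment; reporter transcripts quantified via RT-PCR, primer-extension labelling and CE. DMSO-normalized gain-of-signal fit.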
# [11] = target: Nuclear receptor subfamily 4 group A member 2 (Homo sapiens) (UniProt P43354); test: ATG_NURR1_TRANS: Attagene TRANS-FACTORIAL HepG2 Assay for human Nuclear Receptor Related Protein 1 (NURR1) (AID 2282985); details: HepG2 Attagene TRANS reporter, mRNA readout
# Chain of Nuclear receptor subfamily 4 group A member 2 (Homo sapiens) (P43354 whole entry, looked up, the tested form may be a part): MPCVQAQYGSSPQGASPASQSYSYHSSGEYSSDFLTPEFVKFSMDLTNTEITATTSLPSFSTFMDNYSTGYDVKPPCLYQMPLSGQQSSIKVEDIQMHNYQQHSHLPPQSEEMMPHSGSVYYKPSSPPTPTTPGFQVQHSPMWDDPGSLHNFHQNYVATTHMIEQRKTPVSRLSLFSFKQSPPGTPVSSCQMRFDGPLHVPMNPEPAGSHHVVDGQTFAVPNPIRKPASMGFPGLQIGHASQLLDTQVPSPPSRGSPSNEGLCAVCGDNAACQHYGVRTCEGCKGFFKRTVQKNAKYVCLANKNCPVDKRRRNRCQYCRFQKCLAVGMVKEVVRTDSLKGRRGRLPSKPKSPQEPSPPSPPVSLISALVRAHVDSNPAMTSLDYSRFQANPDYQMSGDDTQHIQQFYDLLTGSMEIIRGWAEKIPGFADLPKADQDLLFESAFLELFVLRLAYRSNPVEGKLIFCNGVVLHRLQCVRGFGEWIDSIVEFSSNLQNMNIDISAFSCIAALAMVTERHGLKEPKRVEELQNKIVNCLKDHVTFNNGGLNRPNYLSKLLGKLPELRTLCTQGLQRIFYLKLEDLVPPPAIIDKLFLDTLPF
# Procedure, shortened: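 Read-out: reporter mRNA induction by RT-PCR plus capillary electrophoresis with fluorescence detection, after 24 h dosing of transfected HepG2 cells. Exogenous NR-Gal4 chimera activity drives GAL4-UAS reporter; activity fitted upward versus DMSO.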
# [12] = target: Glucocorticoid receptor (Homo sapiens) (UniProt P04150); test: ATG_GR_TRANS: Attagene TRANS-FACTORIAL HepG2 Assay for human Glucocorticoid Receptor (GR) (AID 2282978); details: HepG2 Attagene TRANS GR reporter, mRNA transcription;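 also: activators score as hits since higher reporter transcript over DMSO is fitted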
# Chain of Glucocorticoid receptor (Homo sapiens) (P04150 whole entry, looked up, the tested form may be a part): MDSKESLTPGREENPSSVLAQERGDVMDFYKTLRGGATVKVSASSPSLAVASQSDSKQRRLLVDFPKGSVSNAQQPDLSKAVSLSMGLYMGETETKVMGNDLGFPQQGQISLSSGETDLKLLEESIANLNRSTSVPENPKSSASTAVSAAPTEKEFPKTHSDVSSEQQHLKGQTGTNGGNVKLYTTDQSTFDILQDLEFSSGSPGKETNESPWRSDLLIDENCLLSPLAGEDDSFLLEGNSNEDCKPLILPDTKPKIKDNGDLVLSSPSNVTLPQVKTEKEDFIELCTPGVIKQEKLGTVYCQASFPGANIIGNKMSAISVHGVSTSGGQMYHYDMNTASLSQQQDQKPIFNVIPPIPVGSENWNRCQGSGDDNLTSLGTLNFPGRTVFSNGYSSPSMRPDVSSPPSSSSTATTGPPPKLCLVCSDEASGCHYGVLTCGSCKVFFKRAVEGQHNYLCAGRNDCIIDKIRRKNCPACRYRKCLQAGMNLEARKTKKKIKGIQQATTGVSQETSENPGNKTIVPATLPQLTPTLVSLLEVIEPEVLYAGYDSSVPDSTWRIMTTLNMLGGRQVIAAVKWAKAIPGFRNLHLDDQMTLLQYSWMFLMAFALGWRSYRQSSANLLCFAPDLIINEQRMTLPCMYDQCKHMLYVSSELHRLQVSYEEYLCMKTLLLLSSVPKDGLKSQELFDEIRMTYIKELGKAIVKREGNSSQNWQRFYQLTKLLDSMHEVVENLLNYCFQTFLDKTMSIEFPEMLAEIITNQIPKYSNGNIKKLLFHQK
# Procedure, shortened: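 Transient MRTU transfection of HepG2 (GAL4-UAS reporters, exogenous NR-GAL4 chimeras), 24 h dosing. Readout: reporter transcript via RT-PCR + capillary electrophoresis fluorescence. Positive direction vs DMSO baseline.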
# [13] = target: Nuclear receptor subfamily 1 group I member 3 (Homo sapiens) (UniProt Q14994); test: ATG_CAR_TRANS: Attagene TRANS-FACTORIAL HepG2 Assay for human Constitutive Androstane Receptor (CAR) (AID 2282969); details: HepG2 Attagene TRANS-FACTORIAL CAR reporter;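 also: activators raise reporter mRNA above DMSO so AC50 marks induction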
# Chain of Nuclear receptor subfamily 1 group I member 3 (Homo sapiens) (Q14994 whole entry, looked up, the tested form may be a part): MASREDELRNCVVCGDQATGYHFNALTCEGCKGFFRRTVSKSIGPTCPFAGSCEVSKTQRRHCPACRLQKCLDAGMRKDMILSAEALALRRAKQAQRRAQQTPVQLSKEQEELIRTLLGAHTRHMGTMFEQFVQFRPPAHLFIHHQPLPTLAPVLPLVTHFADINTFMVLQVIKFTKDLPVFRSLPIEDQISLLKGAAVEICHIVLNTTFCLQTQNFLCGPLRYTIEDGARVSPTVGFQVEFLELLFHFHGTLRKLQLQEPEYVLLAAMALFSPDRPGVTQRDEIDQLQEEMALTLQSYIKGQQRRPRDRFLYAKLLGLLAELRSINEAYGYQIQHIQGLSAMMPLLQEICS
# Procedure, shortened: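 Transiently transfected HepG2, multiplex TRANS reporters (CAR-Gal4 chimera driving GAL4-UAS reporter). 24 h dosing. Readout: reporter transcript by RT-PCR + capillary electrophoresis, fluorescence intensity; positive direction vs DMSO.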
# [14] = ATG_GAL4_TRANS: Attagene TRANS-FACTORIAL HepG2 Assay for GAL4 (Internal Marker) (AID 2282976); details: HepG2 Attagene TRANS GAL4 internal marker reporter
# Procedure, shortened: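 Liver HepG2 line bearing multiplexed GAL4-UAS reporter constructs; 24 h chemical treatment. Transcripts were quantified as fluorescent fragments on capillary electrophoresis after RT-PCR and HpaI cut, with activity fitted upward from DMSO.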
# [15] = target: Oxysterols receptor LXR-beta (Homo sapiens) (UniProt P55055); test: ATG_LXRb_TRANS: Attagene TRANS-FACTORIAL HepG2 Assay for human Liver X Receptor beta (LXRb) (AID 2282981); details: HepG2 Attagene TRANS GAL4-LXRb reporter, mRNA
# Procedure, shortened: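 Readout: fluorescent reporter mRNA fragments resolved by capillary electrophoresis after RT-PCR. System: transiently transfected human HepG2, exogenous LXRb-Gal4 chimera driving GAL4-UAS reporter, 24 h dosing. Activity fitted upward against DMSO baseline.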
# [16] = target: Steroid hormone receptor ERR1 (Homo sapiens) (UniProt P11474); test: ATG_ERRa_TRANS: Attagene TRANS-FACTORIAL HepG2 Assay for human Estrogen-Related Receptor alpha (ERRa) (AID 2282971); details: HepG2 Attagene TRANS reporter, ERRa transactivation
# Procedure, shortened: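 Signal gain relative to DMSO for an ERRa-Gal4 chimeric receptor, read as reporter mRNA by RT-PCR/capillary electrophoresis. Human HepG2 liver cells, transient multiplex reporter transfection, 24 h chemical exposure.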
# [17] = target: Estrogen-related receptor gamma (Homo sapiens) (UniProt P62508); test: ATG_ERRg_TRANS: Attagene TRANS-FACTORIAL HepG2 Assay for human Estrogen-Related Receptor gamma (ERRg) (AID 2282977); details: HepG2 Attagene TRANS reporter, ERRg transactivation;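 also: hits increase reporter signal over DMSO so potencies reflect activators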
# Procedure, shortened: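 Exogenous NR-Gal4 chimera activity was assessed in HepG2 cells bearing transfected GAL4-UAS reporters. After 24 h dosing, total RNA underwent RT-PCR, fluorescent primer extension and HpaI digestion before capillary electrophoresis, with gain of signal scored against DMSO.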
# [18] = target: Bile acid receptor (Homo sapiens) (UniProt Q96RI1); test: ATG_FXR_TRANS: Attagene TRANS-FACTORIAL HepG2 Assay for Farnesoid X Receptor (FXR) (AID 2282979); details: HepG2 Attagene TRANS FXR-GAL4 reporter transcription;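 also: hits raise reporter mRNA above DMSO so AC50 marks FXR activation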
# Chain of Bile acid receptor (Homo sapiens) (Q96RI1 whole entry, looked up, the tested form may be a part): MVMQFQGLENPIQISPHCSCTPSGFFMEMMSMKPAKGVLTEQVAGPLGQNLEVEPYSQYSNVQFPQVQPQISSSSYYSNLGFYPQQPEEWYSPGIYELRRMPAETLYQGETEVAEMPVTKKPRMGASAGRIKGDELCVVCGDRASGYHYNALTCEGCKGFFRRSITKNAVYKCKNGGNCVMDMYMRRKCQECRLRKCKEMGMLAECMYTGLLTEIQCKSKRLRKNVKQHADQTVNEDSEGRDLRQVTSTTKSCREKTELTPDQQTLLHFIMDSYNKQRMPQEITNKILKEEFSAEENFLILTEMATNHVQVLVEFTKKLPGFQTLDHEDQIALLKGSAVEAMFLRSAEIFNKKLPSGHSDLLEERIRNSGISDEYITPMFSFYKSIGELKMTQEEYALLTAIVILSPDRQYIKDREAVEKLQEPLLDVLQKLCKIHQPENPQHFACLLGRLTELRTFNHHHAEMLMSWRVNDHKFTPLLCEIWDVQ
# Procedure, shortened: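 After 24 h chemical treatment of transfected HepG2 cells, GAL4-UAS reporter transcripts driven by an exogenous FXR-GAL4 fusion were measured by RT-PCR and capillary electrophoresis. Increases over DMSO were fitted.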
# [19] = target: Oxysterols receptor LXR-alpha (Homo sapiens) (UniProt Q13133); test: ATG_LXRa_TRANS: Attagene TRANS-FACTORIAL HepG2 Assay for human Liver X Receptor alpha (LXRa) (AID 2282980); details: HepG2 Attagene TRANS reporter, LXRa transactivation
# Chain of Oxysterols receptor LXR-alpha (Homo sapiens) (Q13133 whole entry, looked up, the tested form may be a part): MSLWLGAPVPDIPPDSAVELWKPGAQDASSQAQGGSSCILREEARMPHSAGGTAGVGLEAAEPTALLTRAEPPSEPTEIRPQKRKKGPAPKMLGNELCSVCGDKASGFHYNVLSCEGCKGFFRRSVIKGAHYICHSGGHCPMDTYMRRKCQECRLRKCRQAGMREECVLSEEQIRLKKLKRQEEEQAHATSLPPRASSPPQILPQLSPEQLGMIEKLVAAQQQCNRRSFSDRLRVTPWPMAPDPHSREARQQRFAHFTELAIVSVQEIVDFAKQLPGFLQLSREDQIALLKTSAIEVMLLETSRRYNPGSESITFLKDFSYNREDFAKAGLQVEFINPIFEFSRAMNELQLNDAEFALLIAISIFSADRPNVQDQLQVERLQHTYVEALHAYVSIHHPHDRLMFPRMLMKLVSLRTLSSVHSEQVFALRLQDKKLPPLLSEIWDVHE
# Procedure, shortened: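 In this multiplexed TRANS system, compounds act on HepG2 cells carrying GAL4-UAS reporter units and a receptor-GAL4 fusion for 24 h. Induced reporter RNA is amplified, fluorescently labelled and sized by capillary electrophoresis, with DMSO as baseline.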
smiles,measurement,setting,value
O=C(O)Cc1c(Cl)ccc(Cl)c1Cl,outcome,[1],inactive
same,outcome,[2],inactive
same,outcome,[3],inactive
same,outcome,[4],inactive
same,outcome,[5],inactive
same,outcome,[6],inactive
same,outcome,[7],inactive
same,outcome,[8],inactive
O=c1[nH]c(=O)c2[nH]c(=O)[nH]c2[nH]1,outcome,[1],inactive
same,outcome,[2],inactive
same,outcome,[9],inactive
same,outcome,[3],inactive
same,outcome,[10],inactive
same,outcome,[11],inactive
same,outcome,[7],inactive
same,outcome,[8],inactive
OC1CCCCCCCCCCC1,outcome,[1],inactive
same,outcome,[2],inactive
same,AC50,[9],10.6 µM (active)
same,outcome,[3],inactive
same,outcome,[12],inactive
same,outcome,[10],inactive
same,outcome,[7],inactive
same,outcome,[8],inactive
CC(=O)Nc1nnc(S(N)(=O)=O)s1,outcome,[1],inactive
same,outcome,[2],inactive
same,outcome,[13],inactive
same,outcome,[9],inactive
same,outcome,[3],inactive
same,outcome,[14],inactive
same,outcome,[12],inactive
same,outcome,[15],inactive
same,outcome,[10],inactive
same,outcome,[6],inactive
same,outcome,[7],inactive
same,outcome,[8],inactive
CC(=O)Oc1ccc(C)cc1,outcome,[1],inactive
same,outcome,[2],inactive
same,outcome,[3],inactive
same,outcome,[4],inactive
same,outcome,[14],inactive
same,outcome,[6],inactive
same,outcome,[11],inactive
same,outcome,[7],inactive
same,outcome,[8],inactive
CCCCC/C=C\C/C=C\CCCCCCCC(=O)OC,outcome,[1],inactive
same,outcome,[2],inactive
same,outcome,[13],inactive
same,outcome,[3],inactive
same,outcome,[5],inactive
same,outcome,[10],inactive
same,outcome,[6],inactive
same,AC50,[7],162 µM (active)
same,AC50,[8],171 µM (active)
Nc1cccc(C(F)(F)F)c1,outcome,[1],inactive
same,outcome,[2],inactive
same,outcome,[9],inactive
same,outcome,[16],inactive
same,outcome,[3],inactive
same,outcome,[17],inactive
same,outcome,[18],inactive
same,outcome,[19],inactive
same,outcome,[15],inactive
same,outcome,[10],inactive
same,outcome,[6],inactive
same,outcome,[11],inactive
same,outcome,[7],inactive
same,outcome,[8],inactive
COC(=O)C1=C(C)NC(C)=C(C(=O)OCC(C)C)C1c1ccccc1[N+](=O)[O-] (centres undefined),outcome,[1],inactive
same,outcome,[2],inactive
same,outcome,[13],inactive
same,outcome,[3],inactive
same,outcome,[14],inactive
same,outcome,[12],inactive
same,outcome,[18],inactive
same,outcome,[19],inactive
same,outcome,[5],inactive
same,outcome,[10],inactive
same,outcome,[6],inactive
same,outcome,[11],inactive
same,outcome,[7],inactive
CCCCCCC(O)CO (centres undefined),outcome,[1],inactive
same,outcome,[2],inactive
same,outcome,[3],inactive
same,outcome,[18],inactive
same,outcome,[19],inactive
same,outcome,[5],inactive
same,outcome,[10],inactive
same,outcome,[11],inactive
same,outcome,[7],inactive
same,outcome,[8],inactive
Cc1cnc(NC(=O)C2=C(O)c3ccccc3S(=O)(=O)N2C)s1,outcome,[1],inactive
same,outcome,[2],inactive
same,outcome,[9],inactive
same,outcome,[3],inactive
same,outcome,[4],inactive
same,outcome,[12],inactive
same,outcome,[18],inactive
same,outcome,[19],inactive
same,outcome,[10],inactive
same,outcome,[6],inactive
same,outcome,[11],inactive
same,outcome,[7],inactive
same,outcome,[8],inactive
SCCc1cnccn1,AC50,[1],100 µM (active)
same,outcome,[2],inactive
same,outcome,[16],inactive
same,outcome,[3],inactive
same,outcome,[14],inactive
same,outcome,[5],inactive
same,outcome,[10],inactive
same,outcome,[11],inactive
same,outcome,[7],inactive
same,outcome,[8],inactive
